Laboratory results reported in PubChem BioAssay AID1259245 (Vanderbilt High Throughput Screening Facility, 2017).
The campaign covered roughly 40,000 compounds. About 1,400 (3.5%) were called active. The sample holds actives, similar compounds and a random draw of the others, so the mix is not that of the screen.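 How the source made its calls: active means any of four per-well response measures lying three or more SD from its plate-wide compound average, in either direction; inactive means the rest, inconclusive results apart.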

Target: Voltage-dependent calcium channel gamma-2 subunit (Mus musculus) + Glutamate receptor 2 (Rattus norvegicus) (UniProt O88602+P19491)
Sequence (O88602 whole entry, looked up): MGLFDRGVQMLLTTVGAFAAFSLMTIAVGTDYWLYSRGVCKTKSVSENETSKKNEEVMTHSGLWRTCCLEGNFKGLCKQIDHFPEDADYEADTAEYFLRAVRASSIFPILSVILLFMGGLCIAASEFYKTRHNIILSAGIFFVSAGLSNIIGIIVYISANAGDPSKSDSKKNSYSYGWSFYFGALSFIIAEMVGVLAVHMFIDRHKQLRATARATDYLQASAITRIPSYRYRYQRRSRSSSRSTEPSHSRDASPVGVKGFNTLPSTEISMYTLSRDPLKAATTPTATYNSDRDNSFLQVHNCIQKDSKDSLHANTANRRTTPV
Sequence (P19491 whole entry, looked up): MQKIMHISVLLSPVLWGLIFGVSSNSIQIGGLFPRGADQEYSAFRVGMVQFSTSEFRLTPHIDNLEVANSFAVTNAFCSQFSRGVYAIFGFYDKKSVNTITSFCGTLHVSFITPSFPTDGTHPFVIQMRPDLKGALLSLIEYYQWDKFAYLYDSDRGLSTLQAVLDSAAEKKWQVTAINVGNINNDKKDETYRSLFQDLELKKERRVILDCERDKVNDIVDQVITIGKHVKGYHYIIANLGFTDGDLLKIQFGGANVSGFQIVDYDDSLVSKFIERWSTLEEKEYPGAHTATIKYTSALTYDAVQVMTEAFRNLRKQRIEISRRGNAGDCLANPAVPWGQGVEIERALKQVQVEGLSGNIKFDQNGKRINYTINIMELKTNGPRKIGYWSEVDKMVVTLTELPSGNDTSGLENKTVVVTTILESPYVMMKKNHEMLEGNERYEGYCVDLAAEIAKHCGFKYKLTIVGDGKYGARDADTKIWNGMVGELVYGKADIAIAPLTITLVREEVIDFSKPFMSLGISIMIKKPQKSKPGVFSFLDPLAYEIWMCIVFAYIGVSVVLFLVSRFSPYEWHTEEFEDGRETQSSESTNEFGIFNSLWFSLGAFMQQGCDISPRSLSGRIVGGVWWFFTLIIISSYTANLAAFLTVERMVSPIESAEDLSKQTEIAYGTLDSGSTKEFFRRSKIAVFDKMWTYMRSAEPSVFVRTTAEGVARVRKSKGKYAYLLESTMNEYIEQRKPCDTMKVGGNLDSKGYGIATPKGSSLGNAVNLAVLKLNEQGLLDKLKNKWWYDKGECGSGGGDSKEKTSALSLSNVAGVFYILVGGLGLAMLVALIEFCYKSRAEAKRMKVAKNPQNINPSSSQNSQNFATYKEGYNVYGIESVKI
Assay: AMPAR-TARP gamma-2 complex positive or negative modulation – cell-based, membrane potential dye, primary screen (AID 1259245)
Settings: HEK293 GluA2+stargazin, membrane potential dye (FDSS), glutamate EC50, at 30 µM, hits were called plate by plate, in both directions; compound max-min signal: compound-alone response (agonism); glutamate slope, % of max: measured here: glutamate response slope, % max

SMILES | compound max-min signal | glutamate response, % of max | glutamate slope, % of max
COc1cc([N+](=O)[O-])ccc1NC(=O)c1ccccc1NS(=O)(=O)c1ccccc1 | 0.141 | 22.1% (active) | 34.2%
Cc1ccc(C(=O)Nc2ccc(SCC(=O)NCc3ccc4c(c3)OCO4)nn2)cc1 | 0.0549 | 27.8% (inactive) | 49.8%
O=C(NCCn1ncc2c(N3CCN(c4ccccc4)CC3)ncnc21)c1cccs1 | 0.0478 | 45.6% (inactive) | 68.2%
CC(C)c1ccccc1NC(=O)Cc1csc(NC(=O)c2ccc(=O)[nH]c2)n1 | 0.062 | 20.3% (inactive) | 41.8%
CCOC(=O)CNC(=O)C(=O)c1c(C)[nH]c2ccccc12 | 0.14 | 51.3% (inactive) | 67.4%
CCOc1ccccc1NC(=O)Cn1nc(-c2cc(C)c(C)cc2C)ccc1=O | 0.0944 | 64% (inactive) | 97.5%
CC(=O)N1CCN(c2ccnc3c2c(=O)n(CC(=O)NCC2CCCO2)c(=O)n3C)CC1 (stereo unspecified) | 0.0945 | 51% (inactive) | 78.2%
Cc1cc(C)n(CCNC(=O)/C=C/c2cccs2)n1 | 0.131 | 25.6% (inactive) | 56.8%
Cc1cc(Cl)cc2sc(N(CC3CCCO3)C(=O)CN(C)S(C)(=O)=O)nc12 (stereo unspecified) | 0.075 | 26.5% (inactive) | 51.3%
COc1ccc(-n2nc3c(c2NC(=O)C(=O)NC2CCCC2)CS(=O)(=O)C3)cc1 | 0.0561 | 41.9% (inactive) | 51.3%
COC(=O)c1ccc(NC(=O)CSc2ccc(NC(=O)c3ccco3)nn2)cc1 | 0.0425 | 23.1% (active) | 46.9%
Cc1ccc(NC(=O)CSC2=NC(C)(C)N=C2c2ccccc2)c(C)c1 | 0.112 | 41.7% (inactive) | 61.7%
COCc1cnc2c(c1SCc1ccc(Br)cc1)c(=O)n(C)c(=O)n2C | 0.0342 | 27% (inactive) | 47.1%
CC(=O)c1ccc(C(=O)Nc2sc3c(c2-c2nc4ccccc4s2)CCN(C)C3)cc1 | 0.226 | 65.6% (active) | 85%
CC1CCN(C(=O)C(=O)Nc2c3c(nn2-c2ccc(F)cc2)CSC3)CC1 | 0.0271 | 24.1% (inactive) | 44.2%
COCC(C)(O)CNC(=O)Cc1cccc(C)c1 (stereo unspecified) | 0.0936 | 4.21% (active) | 14.9%
O=C(Nc1ccc2c(c1)OCO2)c1ccc(S(=O)(=O)N2CCCCCC2)cc1 | 0.123 | 36.1% (inactive) | 60.4%
COc1cn(CC(=O)Nc2ccc(NC(C)=O)cc2)c(CSc2ncccn2)cc1=O | 0.0519 | 26.3% (inactive) | 40.3%
Cc1ccc(NC(=O)Cn2nc(-c3ccco3)c3sc(N4CCOCC4)nc3c2=O)c(C)c1 | 0.131 | 34% (active) | 56.8%

SMILES | compound max-min signal | glutamate response, % of max | glutamate slope, % of max
Cn1nc(NC(=O)c2ccc3c(c2)OCO3)c2c1NC(=O)CC2c1cccs1 (stereo unspecified) | 0.101 | 34.8% (inactive) | 53.9%
CC(=O)N1CCN(c2ccnc3c2c(=O)n(CC(=O)NCc2ccco2)c(=O)n3C)CC1 | 0.103 | 49.5% (inactive) | 74.3%
Cc1cc(S(=O)(=O)NCC2(O)CCCC2)ccc1F | 0.0902 | 36% (inactive) | 60.8%
COc1ccc(N2CCN(CCNS(=O)(=O)c3ccc(Cl)s3)CC2)cc1 | 0.131 | 37.9% (inactive) | 47.8%
Cc1ccc(C(=O)Nc2cccc(N3CCCC3=O)c2)cc1[N+](=O)[O-] | 0.195 | 33.5% (active) | 54.6%
O=C(CSc1ccc(NC(=O)c2ccco2)nn1)Nc1ccc(OC(F)(F)F)cc1 | 0.106 | 19.5% (inactive) | 37.1%
CCCn1c(N2CCC(C(N)=O)CC2)nc2c1c(=O)n(C)c(=O)n2C | 0.0828 | 24.8% (inactive) | 45.3%
COc1cc(NS(=O)(=O)c2ccccc2F)ccc1N1CCCCC1=O | 0.0504 | 15.5% (inactive) | 35.3%
COc1ccc2c(c1)c(/C=C1\Oc3cc(O)cc(C)c3C1=O)cn2C | 0.239 | 23.6% (active) | 43.9%
COC(=O)c1ccc(NC(=O)Cn2c(=O)n(C(C)C)c(=O)c3nscc32)cc1 | 0.116 | 34.2% (inactive) | 56.9%
O=C(c1ccc(Cl)c(N2C(=O)CCS2(=O)=O)c1)N1CCc2ccccc2C1 | 0.0843 | 26.4% (inactive) | 47.6%
Cc1cc(C)c2c(n1)sc1c(=O)n(CC(=O)Nc3ccccc3Br)cnc12 | 0.125 | 47% (inactive) | 70.2%
COc1ccc(N2C(=O)/C(=C/c3ccncc3)SC2=S)cc1 | 0.061 | 31.6% (inactive) | 49.4%
Cc1c(Cl)ccc2sc(N(Cc3ccccn3)C(=O)Cc3ccc(S(C)(=O)=O)cc3)nc12 | 0.0569 | 22.1% (inactive) | 54.5%
Cc1cc(C)n(CCNC(=O)c2nc(-c3cnccn3)no2)n1 | 0.147 | 48.6% (inactive) | 86.3%
Cc1ccccc1CN1C(=O)C2(c3ccccc31)N(c1ccc(F)c(F)c1)C(=O)CS2(=O)=O (stereo unspecified) | 0.109 | 63.6% (inactive) | 74.8%
COC(=O)N1CCC(CNS(=O)(=O)c2ccc(OC(F)(F)F)cc2)CC1 | 0.114 | 39.2% (inactive) | 61.1%
COc1ccc(CCNC(=O)Cn2nc(-c3ccccc3OC)ccc2=O)cc1 | 0.0465 | 26.6% (inactive) | 53.9%
